In PubChem BioAssay (NCATS):
Inconclusive results are not listed. Calls of active or inactive are those of the source. Calls follow the shape of the dose curve; as a rule, active = well fitted inhibition curve with a large enough effect; inconclusive = small, poorly fitted or top-dose-only effect; inactive = no such curve, though single readings can be large or run the other way.

Assay: Primary qHTS for small molecule stabilizers of the endoplasmic reticulum resident proteome: Secreted ER Calcium Modulated Protein (SERCaMP) assay (AID 1508630)
Conditions: SH-SY5Y GLuc-SERCaMP (Gaussia luciferase released on ER calcium loss) secretion, thapsigargin, luminescence; series mostly up to 38.4 µM; activity change, negative = inhibition: at the top concentration
How it was run: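 GLuc-SERCaMP-expressing SH-SY5Y cells, pretreated 16 h with compound, are challenged with thapsigargin to empty ER calcium stores; after 4 h, coelenterazine is added directly to the medium and luminescence is imaged.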
% is scaled to controls: 0 for no effect and ±100 for the full control effect.

Activity change, negative = inhibition, inactive:
C[C@@H](CN(C)C[C@H]1C(=O)O[C@@H]2C[C@@]3(C)CCC[C@]4(CO4)C3CC21)[C@H](O)c1ccccc1 (some centres not stated) -14.7%
Cc1cc(O)c(C)c2c1CC[C@H]1[C@H](C)C(=O)O[C@H]21 -9.68%
COC(=O)C1=COC(O[C@H]2OC(CO)[C@H](O)C(O)C2O)[C@H]2C1C(=O)C[C@@H]2C (some centres not stated) -4.03%
COc1cc(=O)n(C)c2c(OCC3OC(C)(C)OC3(C)C)cccc12 (configuration not stated) -6.1%
Cc1cc(O)c2c(c1O)C(=O)C(O)=C(O)C2=O -18%
CC1=CC2C(C)(C)CC(=O)C[C@]2(C)CC1COc1ccc2c(c1)CC(=O)C=C2 (some centres not stated) 8.67%
O=c1ccc2ccc(O[C@@H]3O[C@H](CO)[C@@H](O)[C@H](O)[C@H]3O)c(O)c2o1 -7.86%
C/C=C/c1ccc2oc(-c3ccc(O)cc3)c(C)c2c1 10.8%
CC1CCC2=C1C[C@H](C(C)(C)O)CC[C@@H]2C (some centres not stated) -3.16%
COc1ccc(/C=C2\NC(=O)[C@@H]3Cc4ccccc4CN3C2=O)cc1 1.26%
Oc1cc2c(cc1O)[C@@H]1c3ccc(O)c(O)c3OC[C@]1(O)C2 -0.74%
C=CC(C1=CC(=O)C=CC1=O)c1ccc(O)cc1 (configuration not stated) -5.78%
O=C(O)C1CC[C@@](C(=O)O)(c2ccccc2)c2ccccc21 (some centres not stated) -18.4%
CC(=O)C1(C)CC2(CC(C)(C)OC2=O)C(=O)O1 (configuration not stated) -23%
C=C1C[C@]23CC[C@H]4C(CO)(CO)C[C@@H](O)C[C@@]4(C)[C@@H]2CC[C@H]1C3 -0.832%
Cc1cc2c3c(cccc3n1)C(=O)c1ccccc1-2 13.7%
COc1c2c(nc3occc13)C(CC=C(C)C)(OC)C(=O)C=C2 (configuration not stated) 19.4%
